Assay results reported in PubChem BioAssay (NCI).
Compounds without any hit were thinned out: in the full panel of roughly 79,000, 15% have a hit. The source made the active and inactive calls. Rule as the data show it: active = growth inhibition above about 70%; inactive = the rest.

Test: NCI Yeast Anticancer Drug Screen. Data for the rad52 strain (AID 147);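 also: 0% = growth of vehicle-treated control cultures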
Conditions: S. cerevisiae rad52 mutant growth inhibition, stronger effect = higher value
Description: Growth inhibition of yeast strains with defined genetic alterations is measured as a screen for potential anti-cancer activity. Selected strains with alterations in DNA damage repair or cell cycle control were exposed to compounds and growth inhibition was measured relative to vehicle treated controls. The strain used in this assay is rad52

Measured: growth inhibition

CCOC(=O)C1=C(C)NC(C)=C(C(=O)OCC)C1c1ccccc1Cl
active: at 100.0 µM 93%
inactive: at 1.2 µM -25% | at 3.7 µM -10% | at 11.0 µM 4% | at 33.0 µM 42%

Clc1c(Cl)c(Cl)c2n[nH]nc2c1Cl
inactive: at 1.2 µM -30% | at 3.7 µM -11% | at 11.0 µM -20% | at 33.0 µM -12% | at 100.0 µM 65%

CC(=O)C1=C(O)C2(C)c3c(O)c(C)c(O)c(C(C)=O)c3OC2(Sc2ccccc2)CC1=O (stereo not given)
active: at 100.0 µM 86%
inactive: at 1.2 µM 24% | at 3.7 µM 43% | at 11.0 µM 54% | at 33.0 µM 58%

Oc1ccc(C=Nc2ccccc2O)cc1
inactive: at 1.2 µM 34% | at 3.7 µM 52% | at 11.0 µM 56%
active: at 33.0 µM 75% | at 100.0 µM 88%

CN(C)Cc1cccc(CN(C)C)[c]1[Sn]([Br])([c]1ccccc1)[c]1ccccc1
active: at 33.0 µM 74% | at 100.0 µM 97%
inactive: at 1.2 µM 28% | at 3.7 µM 45% | at 11.0 µM 57%

O=NN(CCCl)C(=O)NCCCl
inactive: at 1.2 µM 0% | at 3.7 µM 1% | at 11.0 µM 6% | at 33.0 µM 13% | at 100.0 µM 51%

CCCCCC#CCOC(=O)C(=[N+]=[N-])P(=O)(c1ccccc1)c1ccccc1
active: at 100.0 µM 96%
inactive: at 1.2 µM 7% | at 3.7 µM 16% | at 11.0 µM 7% | at 33.0 µM 10%

CC(=O)O[C@H]1C(=O)[C@@]2(C)[C@H]([C@H](OC(=O)c3ccccc3)[C@]3(O)C[C@H](OC(=O)[C@H](O)[C@@H](NC(=O)c4ccccc4)c4ccccc4)C(C)=C1C3(C)C)[C@]1(OC(C)=O)CO[C@@H]1C[C@@H]2O
inactive: at 1.2 µM 0% | at 3.7 µM 0% | at 11.0 µM 1% | at 33.0 µM 1% | at 100.0 µM 0%
